Screening results: PubChem BioAssay, National Center for Advancing Translational Sciences (NCATS)
This is a sample that favours compounds with a hit; in the whole collection about 7.6% have one here.
SW480 rereplic: inducers of DNA re-replication in SW480 colon cancer cells; SW480 DNA re-replication, Hoechst DNA content imaging, 48 h; Potency, µM (top dose mostly 46.1 µM), most hits filed as activators; hit rate 1.8% among 340,000; note: nearly all actives have a fitted effect of over 55% in size
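DNA re-replication was detected as more nuclei of elevated Hoechst intensity after 48 hr exposure to compound (23 nL pinned per well of 250 cells).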
KCNH2 3.1 block: blocks the human KCNH2 3.1 channel isoform; U2OS KCNH2 3.1, thallium flux FluxOr; hits give low values; activity change, % (tested at about 1.8 µM); AID 720553; hit rate 0.95% among 340,000;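 active = maximum activity change below -70%; inconclusive = maximum activity change from -70% to -50%; inactive = maximum activity change above -50%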;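 note: thallium influx rate constant from kinetic fluorescence after stimulation buffer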
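Virally transduced U2OS (3.1 isoform, 4 h infection in dark at RT) → overnight 37 C → FluxOr + Red40 in HBSS/HEPES, 45 min → stimulation buffer, 2 min kinetic read → rate constant vs DMSO controls.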
KB-3-1 tox: kills parental KB-3-1 adenocarcinoma cells. KB-3-1 viability, CellTiter-Glo ATP luminescence, 72 h. Potency, µM (highest dose often 46.1 µM), hits mostly cytotoxic. hit rate 1.4% among 400,000. AID 1347075; note: nearly all actives have a fitted effect of over 60% in size
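Parental KB-3-1 viability, qHTS format: 72 h compound exposure, 37 °C; CellTiter-Glo; media-only wells and DMSO plates as controls; concentration-effect fits on corrected data.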
KB-V1 MDR tox: KB-V1 MDR subline cytotoxicity. hit rate 3.4% among 400,000. Potency, µM (doses to about 46.1 µM), usual class: cytotoxic. KB-V1 MDR cells viability, CellTiter-Glo, 72 h; note: nearly all actives have a fitted effect of over 60% in size
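Cytotoxicity toward P-gp-expressing KB-V1 cells was determined as loss of CellTiter-Glo luminescence after 72 h at 37 degrees C. Compounds were tested in quantitative HTS format across a concentration range, with curves fitted to normalized data.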
MCF10A rerep: inducers of DNA re-replication in MCF 10A breast cells; AID 624296; hit rate 2.9% among 350,000; Potency, µM (top dose mostly 46.1 µM), actives largely listed as activators; MCF 10A DNA re-replication, Hoechst nuclear intensity, 48 h; note: nearly all actives have a fitted effect of over 50% in size
KCNH2 WT inh: KCNH2 (human, wildtype) channel inhibition. Q12809. U2OS, BacMam KCNH2, thallium flux FluxOr; hits give low values. activity change, % at 1.84 µM. hit rate 0.37% among 340,000. AID 720551;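 active = maximum activity change below -70%; inconclusive = maximum activity change between -70% and -50%; inactive = maximum activity change above -50%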
Target sequence (Q12809 whole entry, looked up): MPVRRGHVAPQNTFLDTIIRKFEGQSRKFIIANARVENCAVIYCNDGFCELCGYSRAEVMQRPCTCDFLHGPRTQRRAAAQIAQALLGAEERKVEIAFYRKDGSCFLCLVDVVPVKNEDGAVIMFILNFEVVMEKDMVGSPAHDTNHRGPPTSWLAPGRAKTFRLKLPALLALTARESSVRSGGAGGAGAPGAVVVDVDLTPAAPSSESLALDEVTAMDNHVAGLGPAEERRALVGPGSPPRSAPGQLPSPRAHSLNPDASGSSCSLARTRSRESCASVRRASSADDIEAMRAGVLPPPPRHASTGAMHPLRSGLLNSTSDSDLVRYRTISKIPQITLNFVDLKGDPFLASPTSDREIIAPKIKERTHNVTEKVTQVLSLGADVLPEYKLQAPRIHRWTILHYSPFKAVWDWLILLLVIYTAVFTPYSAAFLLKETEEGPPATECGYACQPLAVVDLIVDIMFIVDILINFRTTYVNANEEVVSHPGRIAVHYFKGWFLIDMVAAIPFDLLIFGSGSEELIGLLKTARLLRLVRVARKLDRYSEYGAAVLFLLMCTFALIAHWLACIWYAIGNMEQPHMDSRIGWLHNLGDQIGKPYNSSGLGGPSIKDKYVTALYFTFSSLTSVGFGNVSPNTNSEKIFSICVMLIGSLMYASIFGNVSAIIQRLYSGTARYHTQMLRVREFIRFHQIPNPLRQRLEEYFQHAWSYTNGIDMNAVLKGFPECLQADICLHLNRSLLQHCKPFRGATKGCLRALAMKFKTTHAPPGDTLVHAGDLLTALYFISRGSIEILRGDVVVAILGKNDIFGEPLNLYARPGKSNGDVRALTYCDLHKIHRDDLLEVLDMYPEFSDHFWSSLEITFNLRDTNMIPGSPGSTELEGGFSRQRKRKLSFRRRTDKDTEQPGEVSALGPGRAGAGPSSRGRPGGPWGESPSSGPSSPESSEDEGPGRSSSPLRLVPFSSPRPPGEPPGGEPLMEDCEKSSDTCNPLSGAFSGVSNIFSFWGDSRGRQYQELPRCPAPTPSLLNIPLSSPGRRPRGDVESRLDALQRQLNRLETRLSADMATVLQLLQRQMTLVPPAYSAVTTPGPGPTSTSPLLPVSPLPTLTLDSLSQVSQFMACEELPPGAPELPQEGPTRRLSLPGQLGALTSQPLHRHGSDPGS
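U2OS cells were transduced with wild-type KCNH2 virus (2.03 x 10^8 / mL) for 4 h at room temperature, then cultured overnight at 37 C. Thallium flux was read with FluxOr dye. Rate constants were normalized to DMSO controls.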
Of the large screens only hits and unclear results are named; the others gave an inactive call; ! = a repeat was not active. Unless noted, calls come from the whole dose curve; as a rule, active = well fitted curve in the direction sought with a large enough effect; inconclusive = small, poorly fitted or top-dose-only effect, or another doubt; inactive = no such curve, though single readings can be large; an effect the other way counts as inactive or inconclusive.

CCc1nnc(NC(=O)CSc2nnc(COc3ccccc3)n2-c2ccc(C)cc2)s1	none
CC[N+]1(C)CCC(O)(/C=C/c2ccccc2)C(C(=O)/C=C/c2ccccc2)C1 (stereo unspecified)	SW480 rereplic 21µM, KB-3-1 tox inconclusive, KB-V1 MDR tox inconclusive, MCF10A rerep inconclusive (no result: KCNH2 3.1 block)
COc1cc2c(C#N)c(N3CCCCC3)nc(N)c2c(N)n1	KB-3-1 tox inconclusive, KB-V1 MDR tox 8.2µM, MCF10A rerep inconclusive
Cc1cc(Nc2ccccc2)c2c([N+](=O)[O-])c(C)cc(C)c2n1	KB-3-1 tox inconclusive, KB-V1 MDR tox 21µM
O=S(=O)(CCS(=O)(=O)c1ccccc1)c1ccccc1	SW480 rereplic 16.4µM, MCF10A rerep inconclusive
O=C(/C=C/c1ccc(Cl)cc1Cl)N(Cc1ccccc1)C1CCS(=O)(=O)C1 (stereo unspecified)	KB-V1 MDR tox inconclusive (no result: SW480 rereplic)
CC(Sc1n[nH]c(N)n1)C(=O)C12CC3CC(CC(C3)C1)C2 (stereo unspecified)	none
COc1ccc(CN(C)C(=O)C(Cc2ccccc2)NC(=O)c2ccccc2)cc1F (stereo unspecified)	SW480 rereplic inconclusive, KB-3-1 tox inconclusive, KB-V1 MDR tox inconclusive, MCF10A rerep inconclusive
Cc1ccc(-c2c(C)sc(NC(=O)C3C4CCC(O4)C3C(=O)O)c2C(=O)OC(C)C)cc1 (stereo unspecified)	none
O=C(CN(c1cc(C(F)(F)F)ccc1Cl)S(=O)(=O)c1ccccc1)NCCc1ccccc1	none (no result: SW480 rereplic, KCNH2 3.1 block, MCF10A rerep, KCNH2 WT inh)
O=C(N/N=C/c1ccc2c(c1)OCO2)c1cc(-c2ccccc2)nc2ccccc12	KB-3-1 tox inconclusive, MCF10A rerep inconclusive
CCC(C)(C)NC(=O)C(C(C)C)N(CC1CCCO1)C(=O)CNS(=O)(=O)c1ccc(F)cc1 (stereo unspecified)	none
COc1ccc2nc(N=NC3=C(O)CC(C)(C)CC3=O)sc2c1	SW480 rereplic 2.1µM, KB-3-1 tox inconclusive
CN(CC1CCCO1)S(=O)(=O)c1ccc(C(=O)Nc2nc(-c3ccccn3)cs2)cc1 (stereo unspecified)	KB-3-1 tox 4.1µM
COc1ccc(SC[C@H](C)CN2CC[C@H](C(C)(C)C)CCC2=O)cc1	KB-3-1 tox inconclusive, KB-V1 MDR tox 15µM!, MCF10A rerep inconclusive
CCOC(=O)c1sc(NC(=O)Nc2cccc(Cl)c2)cc1C	KB-3-1 tox inconclusive, KB-V1 MDR tox 13µM, MCF10A rerep inconclusive
CCCN1CCCc2cc(CN)ccc21	SW480 rereplic inconclusive, MCF10A rerep 13µM
CC1=Nc2cc(C(=O)NCC3CCCO3)ccc2Sc2ccc(C)cc21 (stereo unspecified)	SW480 rereplic 1.03µM, KB-3-1 tox inconclusive, MCF10A rerep 2.06µM
Cc1csc(NC(=O)c2cc(-c3ccccc3)nc3ccccc23)n1	KB-3-1 tox inconclusive, KB-V1 MDR tox 2.3µM, MCF10A rerep inconclusive
CCOC(=S)SSC(=S)OCC	none (no result: KCNH2 3.1 block, KB-3-1 tox, KB-V1 MDR tox, KCNH2 WT inh)
N#Cc1cccc(NC(=O)CSc2ccc3c4c(cccc24)C(=O)c2ccccc2-3)c1	SW480 rereplic inconclusive, KCNH2 3.1 block -78, KB-3-1 tox inconclusive, KB-V1 MDR tox 21µM, MCF10A rerep 7.3µM, KCNH2 WT inh -100
COc1cc(NS(=O)(=O)c2ccc(C)cc2)c2ncccc2c1	SW480 rereplic 3.7µM, KB-3-1 tox 9.2µM, KB-V1 MDR tox inconclusive
COc1ccc(CCNC(=O)CCCn2c(=O)c3cccn3c3cccnc32)c(OC)c1	none
COc1ccc2nc(NC(=O)c3cccc(S(=O)(=O)N4CCOCC4)c3)sc2c1	MCF10A rerep inconclusive
O=C(CN1CCN(S(=O)(=O)c2ccc3ccccc3c2)CC1)Nc1ccc(N2CCOCC2)cc1	none
Cc1nnc(NC(=O)C2CCN(C(=O)c3ccsc3)CC2)s1	none (no result: SW480 rereplic, KCNH2 3.1 block, MCF10A rerep, KCNH2 WT inh)
CCc1nn(CC(=O)N2CCCCC2)c(=O)c2cc3occc3n12	none (no result: SW480 rereplic, KCNH2 3.1 block, MCF10A rerep, KCNH2 WT inh)
Cc1ccc(NC(=O)c2cc(C(C)(C)C)nn2Cc2ccccc2)cc1	KB-3-1 tox inconclusive, KB-V1 MDR tox inconclusive, MCF10A rerep inconclusive
COc1ccc(/C=N/Nc2cn[nH]c(=O)c2Cl)cc1	KB-3-1 tox 7.3µM, KB-V1 MDR tox inconclusive, MCF10A rerep inconclusive
[N-]=[N+]=NC(c1ccccc1)C(NC(=O)c1cc(C(F)(F)F)cc(C(F)(F)F)c1)c1ccccc1 (stereo unspecified)	KB-3-1 tox inconclusive (no result: SW480 rereplic, KCNH2 3.1 block, MCF10A rerep, KCNH2 WT inh)
CC1(C)CC(=O)C(C2=NC3(CCCCCC3)Cc3ccccc32)=C(O)C1	none
Cn1c(SCc2c(Cl)cccc2Cl)nnc1-c1cccs1	KB-V1 MDR tox 18µM
Cc1ccc(-c2csc3ncnc(-n4cnc5ccccc54)c23)cc1	SW480 rereplic inconclusive, KB-3-1 tox inconclusive, KB-V1 MDR tox inconclusive, MCF10A rerep 9.2µM
O=C(CSc1ncc(C(F)(F)F)cc1Cl)N1CCN(S(=O)(=O)c2ccc3ccccc3c2)CC1	KB-V1 MDR tox 5.8µM
Cc1cccc(C(=O)n2nc(C)c(S(=O)(=O)N3CCOCC3)c2C)c1	none (no result: SW480 rereplic, KCNH2 3.1 block, MCF10A rerep, KCNH2 WT inh)
COc1ccc(C(=O)OCC(=O)Nc2cccc(S(=O)(=O)N3CCCCCC3)c2)cc1[N+](=O)[O-]	none
Cc1cc(OCC(=O)Nc2sc3c(c2C#N)CC(C)(C)NC3(C)C)c(C(C)C)cc1Cl	MCF10A rerep 18µM
CCCCCOC(=O)c1[nH]c2c(c1C)C(=O)CC(c1ccco1)C2 (stereo unspecified)	SW480 rereplic 0.12µM, KB-3-1 tox inconclusive, KB-V1 MDR tox 0.0082µM, MCF10A rerep inconclusive
CSCCC(NC(N)=O)C(=O)Nc1ccc2ccccc2c1 (stereo unspecified)	none
Cc1ccc(S(=O)(=O)N2CCCCC2)cc1NC(=O)CSc1nnc(N)s1	MCF10A rerep 0.58µM
CCOc1ccc(Br)cc1S(=O)(=O)Nc1cccc(S(=O)(=O)N2CCOCC2)c1	KCNH2 WT inh -223
Cc1ccccc1OCc1nc2ccccc2c(=O)n1/N=C/c1cn[nH]c1-c1ccccc1	SW480 rereplic inconclusive, KB-3-1 tox inconclusive, KB-V1 MDR tox 13µM, MCF10A rerep inconclusive
O=C1[C@@H](Oc2ccccc2)[C@@H](c2ccncc2)N1c1ccncc1	MCF10A rerep 0.184µM
CCOC(=O)c1ccc(NC(=O)Nc2ccon2)cc1	SW480 rereplic inconclusive, KB-3-1 tox 0.58µM, KB-V1 MDR tox inconclusive, MCF10A rerep 1.3µM
COc1ccccc1-n1cnc2cc(NS(=O)(=O)c3ccc(Br)cc3)ccc21	KB-V1 MDR tox 12µM, MCF10A rerep inconclusive
Cc1cc2nn(-c3ccc(F)cc3)nc2cc1N	SW480 rereplic 20.6µM, MCF10A rerep 20.6µM
Cc1cc(C(=O)CCl)c(C)n1-c1ccon1	SW480 rereplic 12µM, KB-3-1 tox inconclusive, KB-V1 MDR tox inconclusive, MCF10A rerep inconclusive
CC(C)(C)c1cc(C(=O)Nc2ccc(F)cc2)n(Cc2ccc(F)cc2)n1	KB-3-1 tox inconclusive, KB-V1 MDR tox inconclusive, MCF10A rerep 21µM
COc1ccc(OC)c(Nc2nc(C3CC3)nc3c2nnn3Cc2ccccc2)c1	KB-V1 MDR tox 2.1µM
O=C(Nc1cccc(S(=O)(=O)N2CCOCC2)c1)c1cnccn1	none
COc1ccccc1NS(=O)(=O)c1cc(NC(=O)c2ccccc2)ccc1N1CCCC1	none (no result: SW480 rereplic, KCNH2 3.1 block, MCF10A rerep, KCNH2 WT inh)
CCOc1ccc(C(=O)OCC(=O)N(Cc2ccccc2)Cc2ccccc2)cc1OC	KB-V1 MDR tox 23.1µM
O=C1CN(C(=O)/C=C/c2ccccc2F)c2ccccc2N1	MCF10A rerep inconclusive
COc1cccc(N(CC(=O)NCC2CCCO2)C(=O)CNS(=O)(=O)c2ccccc2)c1 (stereo unspecified)	KCNH2 3.1 block -70
Cc1ccc(NCC(=O)N/N=C/c2cc(O)ccc2[N+](=O)[O-])cc1	none
